Experimental data: PubChem BioAssay AID1851 (National Center for Advancing Translational Sciences (NCATS), 2009)
The whole screen tested about 16,000 compounds, of which about 2,600 (16%) were called active. About 20% were inconclusive and are not listed. The call rests on the fitted dose curve; in most records, active means well fitted curve in the direction sought with a large enough effect; inconclusive means small, poorly fitted or top-dose-only effect, or effect the other way; inactive means no such curve, though single readings can be large or run the other way. The list is a sample of the results.

target: Cytochrome P450 2D6 (Homo sapiens) (UniProt P10635); assay: Cytochrome panel assay with activity outcomes; settings: recombinant CYP, pro-luciferin dealkylation, luminescence, p450-cyp2d6; series mostly up to 57.1 µM; activity, negative = inhibition: at the top concentration
Sequence (P10635 whole entry, looked up): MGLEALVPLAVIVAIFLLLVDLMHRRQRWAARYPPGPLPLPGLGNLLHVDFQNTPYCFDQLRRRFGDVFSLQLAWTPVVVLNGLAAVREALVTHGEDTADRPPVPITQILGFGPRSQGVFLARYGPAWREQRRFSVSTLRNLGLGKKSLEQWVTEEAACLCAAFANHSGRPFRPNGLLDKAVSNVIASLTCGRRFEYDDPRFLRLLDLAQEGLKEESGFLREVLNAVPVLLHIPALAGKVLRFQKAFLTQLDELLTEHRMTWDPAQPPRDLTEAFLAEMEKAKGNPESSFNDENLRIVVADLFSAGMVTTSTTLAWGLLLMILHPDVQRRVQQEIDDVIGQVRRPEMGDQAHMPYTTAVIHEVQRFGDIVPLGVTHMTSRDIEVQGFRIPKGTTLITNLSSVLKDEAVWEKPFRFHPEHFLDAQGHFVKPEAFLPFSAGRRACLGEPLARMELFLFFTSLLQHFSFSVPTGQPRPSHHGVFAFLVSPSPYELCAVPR
On the % scale 0 is the no-effect control and ±100 the full control effect.

Row | SMILES | activity, negative = inhibition | AC50
1 | Cc1ccc2ncc([N+](=O)[O-])n2c1 | 0.899% (inactive) | 
2 | O=C(CSCc1ccccc1Cl)NNC(=O)c1ccccc1 | 1.46% (inactive) | 
3 | C/C(=N\NC(=O)c1ccncc1)c1ccc2ccccc2c1O | -2.13% [at 11.4 µM] (inactive) | 
4 | O=C(c1ccco1)N1CCN(c2cc(=O)n(C3CCCCC3)c(=O)[nH]2)CC1 | -9.63% (inactive) | 
5 | COc1ccc(C(=O)Oc2cc(/C=N/NS(=O)(=O)c3ccc(C)cc3)ccc2OC)cc1 | 1.92% (inactive) | 
6 | O=C(Nc1cccc(F)c1)N1CC2(CCN(C(=O)c3cc(C(F)(F)F)cc(C(F)(F)F)c3)CC2)C1 | -2.33% (inactive) | 
7 | CCOc1ccc(OCCOCCN2CCc3ccccc3C2)cc1 |  | 1.12 µM (active)
8 | Cc1cc(C(F)(F)F)nn1CC(=O)Nc1cccnc1 |  | 12.6 µM (active)
9 | COc1ccc2c(OC)c3ccoc3nc2c1OC | -20.6% [at 25.6 µM] (inactive) | 
10 | O=C(c1ccc2c(=O)n(CC3CCCO3)c(=S)[nH]c2c1)N1CCN(c2ccccc2)CC1 (centres undefined) | -17.4% (inactive) | 
11 | CC12c3ccccc3C(c3ccccc31)C1C(=O)N(Cc3cccnc3)C(=O)C12 (centres undefined) | -16.3% (inactive) | 
12 | Cc1nnc(C)n1/N=C/c1cccs1 | -40.9% (inactive) | 
13 | CN1CCN(C2CC(=O)N(Cc3ccc(N4CCCC4=O)cc3)C2=O)CC1 (centres undefined) | 2% (inactive) | 
14 | O=C(O)CSc1nc2ccccc2[nH]1 | 9.25% [at 11.4 µM] (inactive) | 
15 | COc1ccccc1C1/C(=C(/O)c2ccccc2)C(=O)C(=O)N1CCO (centres undefined) | 10.7% (inactive) | 
16 | CC(C)(C)NC(=O)C(=O)NNC(=O)c1ccccc1 | 29.3% (inactive) | 
17 | Cc1cc(C)cc(OCC(=O)Nc2ccc3c4c(cccc24)CC3)c1 | 2.78% (inactive) | 
18 | COCCCN1C(=O)C(=O)/C(=C(/O)c2ccc(OC)cc2C)C1c1cccnc1 (centres undefined) | -1.26% (inactive) | 
19 | CN1CCCC2(CCN(C(=O)c3cc(C(F)(F)F)cc(C(F)(F)F)c3)CC2)C1 | -5.92% (inactive) | 
20 | CCSc1nc2c(c(=O)[nH]1)C(c1ccccn1)C1=C(CC(C)(C)CC1=O)N2 (centres undefined) | 17% (inactive) | 
21 | COc1ccc(N2C(=O)CCC(C(=O)Nc3ccccn3)C2c2ccc(OC)c(OC)c2)cc1 (centres undefined) | 9.02% (inactive) | 
22 | O=C(O)CCSCc1ccccc1 | -5.23% [at 11.4 µM] (inactive) | 
23 | CO[C@H]1COC(=O)C/C=C\[C@@H](C)[C@H](OC)COC(=O)[C@H]2CCCN2C(=O)C/C=C\[C@@H]1C | 18.5% [at 11.4 µM] (inactive) | 
24 | COc1ccc(-c2nnc(-c3cccnc3)o2)cc1 | -16.3% (inactive) | 
25 | O=C(Cn1ccc(=O)[nH]c1=O)Nc1ccc(C(=O)O)c(O)c1 | -2.13% [at 11.4 µM] (inactive) | 
26 | CCCSc1nnc2n(N)c(=O)c3ccccc3n12 | -7.37% (inactive) | 

Row | SMILES | activity, negative = inhibition | AC50
27 | O=[N+]([O-])c1cc(/C=N/O)ccc1SCc1ccccc1 | 16% (inactive) | 
28 | CCOC(=O)c1nnn(-c2nonc2N)c1-c1ccc(C)cc1 | 1.09% (inactive) | 
29 | O=C(CN(C(=O)CSc1nc2ccccc2o1)c1cccc(F)c1)NC1CCCCC1 |  | 12.6 µM (active)
30 | CCOC(=O)c1c(CC(C)C)csc1NC=O | -12.9% (inactive) | 
31 | COc1ccc(-c2nc3cnc(N(C)C)nc3n(CCc3ccccc3)c2=O)cc1 | 1.04% (inactive) | 
32 | CCC(=O)NC(=S)N1CCN(c2ccc([N+](=O)[O-])cc2Cl)CC1 | -14.4% (inactive) | 
33 | CCOC(=O)C1=C(C)NC(C)=C(C(=O)OC)[C@@H]1c1cccc([N+](=O)[O-])c1 | -12% [at 25.6 µM] (inactive) | 
34 | CCOC(=O)c1sc2c(c1C)c(=O)c(C(=O)OCC)cn2CC | 2.44% (inactive) | 
35 | CCOC(=O)CCCc1c[nH]c2ccccc12 |  | 17.8 µM (active)
36 | Cc1cnc(CNc2ncnc3ccc(-c4cccc(C#N)c4)cc23)cn1 | -4.92% (inactive) | 
37 | COc1cccc2[nH]c3c(N4CC(C)CC(C)C4)ncnc3c12 (centres undefined) |  | 2 µM (active)
38 | Cc1ccccc1OCC(=O)NC(=S)Nc1ccc(Br)c(C)n1 | 5.94% (inactive) | 
39 | CN(C(=O)c1cnc(N2CCN(c3ncccn3)CC2)c2ccccc12)c1ccc(Cl)cc1 |  | 12.6 µM (active)
40 | OCCSCc1cc(Cl)cc(Cl)c1O | -5.19% [at 11.4 µM] (inactive) | 
41 | Cc1cc(C)n(-c2nc(NCC(C)O)c3c4c(sc3n2)COC(C)(C)C4)n1 (centres undefined) | -1.92% (inactive) | 
42 | CN(Cc1ccco1)c1ncnc2ccc(-c3ccccc3C#N)cc12 |  | 15.8 µM (active)
43 | Cn1c(Oc2ccccc2)c(C=O)c2ccccc21 | -8.7% (inactive) | 
44 | O=C(O)c1ccccc1C(=O)Nc1nccs1 | -21.5% (inactive) | 
45 | Cc1cc(C)c(C(N)=O)c(NC(=O)Nc2ccccc2)n1 | -1.35% (inactive) | 
46 | COc1ccc(OC)c(C2N(c3cc(C)on3)C(=O)C3CCCN32)c1 (centres undefined) | 21.9% (inactive) | 
47 | COc1ccc(NC(=O)C(c2ccc(OC)cc2)N(C)C(=O)CNC(C)=O)cc1 (centres undefined) | 10.3% (inactive) | 
48 | Cc1ccc(-n2[nH]c(C)c(C=Nc3ccc4[nH]c(=O)[nH]c4c3)c2=O)cc1C |  | inactive
49 | Cc1ccc2c(c1)N(CCC(=O)NCCN1CCOCC1)C(=O)CO2 | -18.8% (inactive) | 
50 | O=C(Nc1ccccc1)N1CCC2(CC1)CCN(C(=O)c1csnn1)CC2 | -11.4% (inactive) | 
51 | CN1CCN(c2ncc3ncc(=O)n(Cc4cccs4)c3n2)CC1 | -10.8% (inactive) | 
52 | CC(C)OC(=O)CN1CCN(C2c3ccccc3-c3ccccc32)CC1 |  | 0.251 µM (active)

Row | SMILES | activity, negative = inhibition | AC50
53 | CCNC(=S)NNC(=O)c1cccc(Br)c1 | 1.21% (inactive) | 
54 | CCOc1ccc2nc(N3CCCCCC3)sc2c1 |  | 1 µM (active)
55 | CCCNC(=O)Nc1ccc2c(c1)nc(C)n2C | 8.71% (inactive) | 
56 | COc1ccc(/C(C#N)=C/c2c(-c3ccc(Cl)cc3)nc3c(C)cccn23)cc1 | -21.9% (inactive) | 
57 | CCOC(=O)CSc1nc(-c2ccccc2)nc2ccccc12 | -8.14% (inactive) | 
58 | O=C(Nc1ncc(Cc2ccccc2)s1)C1COc2ccccc2O1 (centres undefined) | 24.8% (inactive) | 
59 | O=c1ccn(-c2cccc(C(F)(F)F)c2)nc1-c1ccn(-c2ccccc2F)n1 | -11.5% (inactive) | 
60 | C=CCN(CC=C)C(=S)NC(=O)c1ccc(OC)c(Br)c1 |  | 0.708 µM (active)
61 | COc1ccc(NC(=O)NCCCN2CCCCC2C)cc1 (centres undefined) |  | 1.58 µM (active)
62 | COc1ccc(C2=CSC(/N=C/c3ccc(F)cc3)=NN2)cc1 | 9.92% (inactive) | 
63 | COc1ccc(NC(=O)CSc2nc(-c3ccc(C)cc3)cc(C(F)(F)F)c2C#N)cc1 | 15.8% (inactive) | 
64 | CCOC(=O)c1cccc(C(=O)OCC)n1 | 16.1% (inactive) | 
65 | CC(=O)NCCNc1ncnc2ccc(-c3ccccc3C)cc12 |  | 20 µM (active)
66 | CNC(=O)/C(C#N)=c1\s/c(=C/C(=O)OC)c(=O)n1-c1ccccc1 | -26.3% (inactive) | 
67 | O=C(NCCc1ccccn1)c1cc(C(=O)C2CCCCC2)c[nH]1 | -7.69% (inactive) | 
68 | N#Cc1c(N2CCN(C(=O)c3ccccc3Cl)CC2)nc(-c2ccccc2)c2c1CCCC2 | -17.9% (inactive) | 
69 | O=C1c2cccnc2C(O)N1C1CCCCC1 (centres undefined) | 5.84% (inactive) | 
70 | C=C(C)COc1ccc2c(c1)CCC1C2CC[C@]2(C)C(=O)/C(=N/O)CC12 (some centres undefined) | 14.1% [at 11.4 µM] (inactive) | 
71 | Nc1nc2c(c(=O)[nH]1)CN(CCCN1CCOCC1)CN2 | 0.904% [at 11.4 µM] (inactive) | 
72 | CN(Cc1ccco1)c1cc(-c2ccc3c(c2)OCO3)ncn1 |  | 12.6 µM (active)
73 | CN1CCN(c2ncc3nc(-c4ccc(Cl)cc4)c(=O)n(CCC#N)c3n2)CC1 | 4.88% (inactive) | 
74 | COc1ccc(S(=O)(=O)Nc2ccc(S(=O)(=O)N3CCCCC3)cc2)cc1C | -0.01% (inactive) | 
75 | CCOc1cc2[nH]c(=O)n(CCC(=O)NCc3ccc(OC)cc3)c(=O)c2cc1OCC | 5.2% (inactive) | 
76 | CCOC(=O)c1sc(C)c(C(=O)NCC(C)(C)CN(C)C)c1N |  | 1.78 µM (active)
77 | COc1ccccc1COC(=O)Nc1c(C)nn(C)c1Cl | 13.3% (inactive) | 
78 | CC1CCCCN1c1nc(-c2ccncc2)nc2ccccc12 (centres undefined) |  | 7.94 µM (active)

Row | SMILES | activity, negative = inhibition | AC50
79 | COc1ccc(C2CC(=O)CC(=O)C2n2cncn2)cc1 (centres undefined) | -1.52% (inactive) | 
80 | COc1ccc(CCNC(=O)Cn2c(=O)oc3ccccc32)cc1OC | -18.7% (inactive) | 
81 | CC(N)=O | -3.9% (inactive) | 
82 | O=C(O)CCCCCNC(=O)c1ccncc1 | -0.821% (inactive) | 
83 | COc1ccc(C2C(C#N)=C(N)N(Nc3ccccc3)C3=C2C(=O)CC(C)(C)C3)cc1C (centres undefined) | -20% (inactive) | 
84 | COc1ccc(C(=O)N/N=C2/SCC(=O)N2Cc2ccc3c(c2)OCO3)cc1OC |  | 15.8 µM (active)
85 | CCOC(=O)N1CCN(c2c(-c3ccccc3)c3cc(Cl)ccc3[nH]c2=O)CC1 |  | 0.355 µM (active)
86 | COc1ccc(Oc2ncc3nc(-c4ccc(F)cc4)c(=O)n(Cc4cccs4)c3n2)cc1 | -1.7% (inactive) | 
87 | CN(C)CCCN=c1c2ccccc2n(C)c2[nH]c(=O)n(C)c(=O)c12 | 13.4% [at 11.4 µM] (inactive) | 
88 | CC(C)(C)CC(=O)NC(=S)Nc1ccccc1C(F)(F)F | -40.1% (inactive) | 
89 | CCN(c1ccc(NC(=O)COC(=O)c2ccc3ccccc3n2)cc1)C(C)C | -23.3% (inactive) | 
90 | Cc1cc2ccccn2c1C(=O)c1ccc(Cl)cc1 |  | 17.8 µM (active)
91 | O=C1CCCC=C1[C@H](O)c1ccc([N+](=O)[O-])cc1 | -11.2% [at 11.4 µM] (inactive) | 
92 | CCS(=O)(=O)NCCc1cc2ccc(C)cc2[nH]c1=O | 7.85% (inactive) | 
93 | O=C(CP(=O)(c1ccccc1)c1ccccc1)Nn1cnnc1 | 24% (inactive) | 
94 | CCc1ccc(-c2ccc(C(=O)C(F)(F)F)[nH]2)cc1 | 7.66% (inactive) | 
95 | Cc1ccc(/C(N)=N/OC(=O)Cc2cccs2)cc1 | -28.3% (inactive) | 
96 | O=C(c1cc(-c2ccco2)on1)N1CCOCC1 | -7.84% (inactive) | 
97 | Cc1cnc(C(=O)OCC(=O)NC(C)C)cn1 | -1.58% (inactive) | 
98 | CO[C@H]1COC(=O)[C@H](C)NC(=O)C/C=C\[C@@H](C)[C@H](OC)COC(=O)[C@@H](OCc2ccccc2)/C=C\[C@@H]1C | 3.57% [at 11.4 µM] (inactive) | 
99 | CCNc1ncc2nc(-c3cc(F)cc(F)c3)c(=O)n(CCc3ccccc3)c2n1 |  | 15.8 µM (active)
100 | C=CCn1c(=O)c2c(nc(-c3ccc(S(=O)(=O)O)cc3)n2C)n(C)c1=O | 7.35% (inactive) | 
101 | CCCn1c(C)nc2c(c1=O)c1nc3ccccc3nc1n2CCC1=CCCCC1 | -23.2% (inactive) | 
102 | O=C(c1ccncc1)N1CCC2(CC1)CCN(c1cccc(-c3ccccc3)c1)CC2 |  | 7.94 µM (active)
103 | C[C@@H]1C[C@H](C)CN(S(=O)(=O)c2cc(Cl)c(Oc3ccc([N+](=O)[O-])cc3Cl)c(Cl)c2)C1 | 2.46% [at 11.4 µM] (inactive) | 
104 | Cc1nn(C)c(Oc2cccc(Cl)c2)c1C=O | -4.06% (inactive) | 
